Our source for the growth inhibition values is PubChem BioAssay (NCI).

This is part of a sample that, as a whole, favours compounds with a hit. Of some 79,000 tested, about 15% had one in any assay. A number with no mark means an inactive call. The source made the active and inactive calls. Cut-off read from the data, not from the text of the source: active = growth inhibition above about 70%; inactive = the rest. Where a SMILES comes first, the peptide text is derived from it. The star is where a group is joined. Boc = CC(C)(C)OC(=O)*

The nature of the assay: NCI Yeast Anticancer Drug Screen. Data for the cln2 rad14 strain (AID 165).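 Note: 0% = growth equal to vehicle treated cultures.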 Particulars: S. cerevisiae cln2 rad14 strain, at 50.0 µM, hits give high values. The essentials: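 Strain: cln2 rad14 yeast, altered in cell cycle control and DNA damage repair. Read-out: growth inhibition vs vehicle.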
Turning to `C=CCCC1CN2CCc3cc(OC)c(OC)cc3C2CC1=O` (stereo not given), the growth inhibition was -41.7%.
The figure for `COC(=O)CCSC(=S)NCc1ccccc1` is -222%; for `CN(C)CC1CCC/C(=C\c2ccc(N(C)C)cc2)C1=O` (stereo not given) it is 12.2%; for `O=Cc1ccccc1[N+](=O)[O-]` it is 14.2%.
Regarding `Cc1cccc(C)c1Nc1cc(=O)[nH]c(=O)[nH]1`, the growth inhibition is -33.2%.
The figure for `S=C(Nc1ccc(I)cc1)SCc1ccc2c(c1)OCO2` is 32.2%; for `CC(=O)CC(=O)NCCCc1ccccc1` it is 3.5%; for `Cc1c2cnccc2c(C)c2c1c1ccccc1n2CCCCCC#N` it is 98.1% (active).
The figure for `c1ccc(N2CCCC2(c2ccccc2)c2ccccc2)cc1` is -11.8%; for `COC(=O)CCCCC#CCCCCC(=O)OC` it is -2.6%; for `CCCc1cc(OC(=O)c2c(O)cc(OC)cc2CCC)cc(O)c1C(=O)O` it is 49.2%.
Take `Nc1ncnc2nc(-c3ccc(C(=O)c4cccc([N+](=O)[O-])c4)cc3)[nH]c12`: the growth inhibition was -5.4%.
The figure for `CN(C)c1ccc(/C=c2\[nH]c(=O)/c(=C\c3ccc(N(C)C)cc3)[nH]c2=O)cc1` is 14.6%; for `O=C(NCCCl)NCc1cccc2c1CCCC2` it is -26.4%.
The figure for `Nc1ccc2c(c1)Cc1cccc(N)c1-2` is 11%.
As for `N#CNC(=NCC1CCCO1)Nc1cccnc1` (stereo not given), the growth inhibition was -23.4%.
Take `CC(=O)OCC1OC(OC(C)=O)C(NC(=O)CN(Cc2ccccc2)S(C)(=O)=O)C(OC(C)=O)C1OC(C)=O` (stereo not given): the growth inhibition is -1.65%.
The figure for `O=C1CCCCCCCS(=O)(=O)C1` is -19.6%; for `CCc1c(COC(=O)NC)c(COC(=O)NC)cc2c1[nH]c1ccccc12` it is -16.4%.
The figure for `O=c1[nH]c2nc[nH]c(=O)c2[nH]1` is -11.8%.
With `CCCCCCCCCCCCCC(=O)OCCN(C)C`, the growth inhibition is -32.6%.
The figure for `[N-]=[N+]=Nc1ccccc1C(=O)NCCCNC(=O)c1ccccc1N=[N+]=[N-]` is 1.8%; for `CCCC(=O)c1ccccc1` it is 15%; for `CCOc1ccc(C(=O)C=O)cc1` it is -0.7%.
Regarding `CC(C)COS(=O)(=O)O`, the growth inhibition is 24.9%.
With `C=C1CCC2[C@](C)(CCC[C@]2(C)C(=O)O)[C@@H]1CCc1ccoc1` (stereo not given in full), the growth inhibition was 77% (active).
The figure for `Cc1ccc(C)[nH]1` is 53.2%; for `C=C1C(C(=O)O)C1C(=O)O` (stereo not given) it is 3.6%.
The figure for `CCOCCOCCOC(=O)c1ccccc1O` is -14.5%; for `COc1ccccc1NC(=O)CC(=O)n1nc(C)c(N=Nc2ccccc2C(=O)O)c1C` it is -14.9%.
The figure for `Cc1ccc(C(=O)N/N=C/c2ccc(N(C)C)cc2Cl)cc1` is 22.9%; for `CCOC(=O)c1c(NC2=NCCC2)n[nH]c1N` it is 14.7%.
`O=[N+]([O-])c1ccccc1C1N2CCCCC2[C@@H]2c3[nH]c4ccccc4c3CCN12` (stereo not given in full): the growth inhibition was 1.85%.
`Cn1cc(/C=C\C(=O)O)c2ccccc21`: the growth inhibition is -35.2%.
The figure for `CCCCCCCCCCCCCCCCN1c2ccccc2C(C)(C)C12C=Cc1cccc([N+](=O)[O-])c1O2` (stereo not given) is 14.2%; for `CC1(C)CNC[C@@](C)(O)C(=O)NC(C)(C)CNC[C@@](C)(O)C(=O)N1` it is 4.7%.
The figure for `Cc1ccc(N2CCN(CCC(=O)O)CC2)cc1` is -3.85%.
The figure for `Nc1cccc2c(O)cc(S(=O)(=O)O)cc12` is -10.7%; for `CCOC(=O)C1C(=O)CC(C)(O)C(C(=O)OCC)C1c1ccc(N(C)C)cc1` (stereo not given) it is -37%; for `COC(=O)C(Cc1c[nH]c2ccccc12)NC(=O)C(Cc1c[nH]c2ccccc12)NC(=O)C(Cc1c[nH]c2ccccc12)NC(=O)OC(C)(C)C` (stereo not drawn) (Boc-Trp-Trp-Trp-OMe; configuration not given here) it is 10%.
